Screens: PubChem BioAssay, several laboratories
Sampled rows, rich in hits. Any-hit rate of the full collection: about 1.7%.
CHT allo act = CHT positive allosteric modulators, primary screen, cell-based, membrane potential dye, choline EC20 | CHT-expressing cells; active compounds read high; LV-AA mutant CHT in HEK293 cells | B-score at 10 µM | 310,000 compounds, 0.49% hits | AID 488977, 2010;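 active means initial fluorescence not abnormally high and integrated response B-score, plate-corrected, over 3 SD above library mean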
Target sequence (Q9GZV3 whole entry, looked up): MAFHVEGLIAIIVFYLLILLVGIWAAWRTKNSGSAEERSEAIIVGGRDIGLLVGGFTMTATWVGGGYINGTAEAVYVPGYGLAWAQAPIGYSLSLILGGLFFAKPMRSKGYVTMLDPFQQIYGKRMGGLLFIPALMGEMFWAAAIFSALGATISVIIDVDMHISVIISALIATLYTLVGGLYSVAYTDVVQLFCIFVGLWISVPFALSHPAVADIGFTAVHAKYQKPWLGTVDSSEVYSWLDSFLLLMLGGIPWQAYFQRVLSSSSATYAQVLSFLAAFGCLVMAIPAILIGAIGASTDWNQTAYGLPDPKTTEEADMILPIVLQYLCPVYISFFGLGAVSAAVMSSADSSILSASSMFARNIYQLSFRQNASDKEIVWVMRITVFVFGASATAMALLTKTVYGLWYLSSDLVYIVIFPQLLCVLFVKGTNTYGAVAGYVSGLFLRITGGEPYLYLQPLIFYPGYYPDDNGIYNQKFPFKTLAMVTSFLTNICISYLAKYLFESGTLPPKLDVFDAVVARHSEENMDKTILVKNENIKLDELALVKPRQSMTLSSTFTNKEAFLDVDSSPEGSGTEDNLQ
MIN6 prolif = inducers of MIN6 beta-cell proliferation, primary screen, ATP luminescence, uHTS; MIN6 cells proliferation, ATPlite luminescence, 48 h; cells starved in 0.2% serum; 100% = growth in 10% serum; proliferation, % at 10 µM; 330,000 compounds, 0.29% hits; AID 2380, 2010;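 active means compounds whose signal lies at least 3.5 SD above the mean of all wells on their plate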;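 further: 0% = DMSO-treated cells in low-serum medium and 100% = 10% serum control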
TAG inh = inhibitors of triacylglycerol accumulation, primary screen, cell-based, uHTS, fluorescence, H9c2. H9c2 cells, Nile Red lipid (TAG) fluorescence; cells loaded with 200 µM oleic acid. inhibition, % at 12.5 µM. 230,000 compounds, 0.66% hits;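 active means pattern-corrected inhibition of lipid staining of at least 50% with the nuclear-stain viability signal not falling by more than 50%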;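 further: 0% = DMSO wells and 100% = triacsin C control wells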
CHT block = inhibitors of human choline transporter CHT | High affinity choline transporter 1 (Homo sapiens), Q9GZV3 | CHT-expressing cells, membrane potential dye, choline response; active compounds read low | B-score at 10 µM | 310,000 compounds, 0.86% hits | AID 488975, 2010;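 active means B-score over 3 SD under the library average, and starting fluorescence ratio not unusually high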;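 further: choline stimulus applied at its EC90 after an EC20 pre-addition; B-score computed on integrated fluorescence ratio after choline addition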
H9c2 TAG conf = triacylglycerol accumulation inhibitors, retest, confirmation, cell-based, single concentration, Nile Red fluorescence, H9c2 | shares compounds with TAG inh | H9c2 lipid accumulation; cells loaded with 200 µM oleic acid | inhibition, % at 12.5 µM | 990 compounds, 71% hits | AID 651629, 2012;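 active means mean inhibition across replicates of 40% or more; inactive means mean inhibition below 40%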;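 further: plate controls were DMSO only wells for no effect and Triacsin C treated wells for full effect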
Active calls of the source: *; i = inactive; · = not tested or not shown.

SMILES	CHT allo act	MIN6 prolif	TAG inh	CHT block	H9c2 TAG conf
c1ccc(Cc2nnc3sc(-c4cccs4)nn23)cc1	i	5	·	i	·
COc1cc(-c2noc(C)c2C#Cc2ccc(N)cc2)cc(OC)c1OC	i	-9	57*	i	47*
Brc1ccc(-c2csc(NNC3=NCCCCC3)n2)cc1	i	-6	130*	i	129*
CC(=O)O[C@H]1C(=O)[C@]2(C)[C@H]([C@H](OC(=O)c3ccccc3)[C@]3(O)C[C@H](OC(=O)[C@H](O)[C@@H](NC(=O)c4ccccc4)c4ccccc4)C(C)=C1C3(C)C)[C@]1(OC(C)=O)CO[C@@H]1C[C@@H]2O	i	-7	54*	i	57*
COc1cccc(CN2CC(C(=O)N(C)Cc3ccnc4ccccc34)CCC2=O)c1 (centres undefined)	i	1	·	i	·
CCCC[C@H](CN[C@@H](CNC)[C@H](C)CC)NCCC12CCC(CC1)C2	i	-8	51*	i	70*
Cc1cccc(NC(=O)c2ccc([N+](=O)[O-])o2)c1C	i	0	71*	i	62*
O=C(NNS(=O)(=O)c1ccc(F)cc1)C1CC(c2cccnc2)=NO1 (centres undefined)	i	-1	-16	i	·
CC(=O)C1=C(O)C(=O)N(Cc2ccccc2)C1c1ccc(Cl)cc1 (centres undefined)	i	-1	·	i	·
COc1ccc(C#Cc2ccc3c(c2)O[C@@H](CN(C)C(=O)Nc2cccc(OC)c2)[C@H](C)CN([C@@H](C)CO)S3(=O)=O)cc1	·	·	77*	·	82*
C=CCNc1nc(Nc2ccc(OC)c(OC)c2)c2sc(-c3ccccc3)cc2n1	·	·	70*	·	82*
Cc1ccc(NC(=O)CSc2nnc(C)c(=O)n2N)cc1Cl	i	3	51*	i	44*
Cn1c(=O)c2sc3c(c2n(CC(=O)Nc2ccccc2)c1=O)COC(C)(C)C3	i	5	·	i	·
O=C(CC1NCCc2ccccc21)Nc1ccccc1Cl (centres undefined)	i	-1	·	i	·
O=C(Nc1cccc(Cl)c1N1CCCCC1)c1ccc(N2CCOCC2)c([N+](=O)[O-])c1	i	0	·	i	·
Cc1ccc2c(c1)-c1c(cnn1CC(=O)Nc1ccccc1N1CCN(C)CC1)CO2	i	-1	53*	i	51*
Cc1cc(C(=O)CSc2nnc(NCc3ccccc3)s2)c(C)n1C	i	-3	51*	i	27
O=C(NCCCn1ccnc1)/C(=C/c1ccc(F)cc1)NC(=O)c1ccccc1	i	-2	·	i	·
CCCNC(=O)C(Cc1ccccc1)NC(=O)c1ccc(-c2ccccc2)cc1 (centres undefined)	·	-2	-22	·	·
COc1ccc(NC(=O)Cn2c(=O)n(-c3ccc(CC(=O)NCc4ccco4)cc3)c(=O)c3ccccc32)cc1	i	-1	65*	i	54*
Cc1nc(SCCCSc2n[nH]c(C)n2)n[nH]1	i	-1	-9	i	·
CC[C@]12c3[nH]c4cc(-c5ccco5)ccc4c3CCN1C(=O)[C@@H](CC(=O)NC/C=C(\C)CCC=C(C)C)C[C@@H]2C(=O)N1CCN(C(=O)C2CC2)CC1	·	·	30	·	·
CCC(C)(C)C1CCC2(CC1)NC(=O)N(CC(=O)NCCc1ccc(OC)c(OC)c1)C2=O (centres undefined)	·	-4	53*	·	50*
COc1ccc(OCC(=O)Nc2ccc(S(=O)(=O)Nc3cc(C)on3)cc2)cc1	i	-1	-8	i	·
COCCNc1nc(NCc2ccc(NC(C)=O)cc2)c2sc(-c3ccccc3)cc2n1	·	·	53*	·	123*
SMILES	CHT allo act	MIN6 prolif	TAG inh	CHT block	H9c2 TAG conf
NC(=O)C1CCN(CC(=O)Nc2ccccc2Sc2ccc(Cl)cc2)CC1	i	0	·	i	·
CC1(C(=O)Nc2cccc(Oc3ccccc3)c2)Cc2c(-c3ccc4c(c3)OCO4)ccnc2O1 (centres undefined)	·	·	63*	·	47*
O=C(Nc1nc2ccc(C(=O)N3CCCCC3)cc2s1)C1CCCCC1	i	-5	64*	i	68*
Fc1ccc(Oc2nc(-c3ccccn3)nc3ccccc23)cc1	i	-3	56*	i	42*
CCOC(=O)C1(CCc2ccccc2)CCN(Cc2cnc(N(C)C)s2)CC1	i	-1	-12	i	·
CCCCC(C(=O)NC(C)(C)C)N(Cc1ccccc1Cl)C(=O)c1snc(C(N)=O)c1N (centres undefined)	·	0	·	·	·
NNC(=O)CCN1CCCCC1	i	-2	83*	i	3
COc1cccc(CNC(=O)C2CCN(c3cnccn3)CC2)c1	i	-4	21	i	·
Cc1cc(C)c2nc(-c3ccncc3)cc(C(=O)N3CCN(Cc4ccccc4Cl)CC3)c2c1	i	-7	62*	i	59*
O=C(Nc1cccc(NS(=O)(=O)c2ccc(S(=O)(=O)NC3CC3)cc2)c1)c1ccccn1	i	-1	56*	i	25
CCN1CCN(Cc2ccc(NC(=O)c3cc(NC(=O)C(=O)c4c[nH]c5ccccc45)cc(OC)c3)cc2C(F)(F)F)CC1	i	-9	104*	i	94*
CN(C)CCNC(=O)c1nn(C)c2c1CCc1ccccc1-2	i	-4	·	i	·
CC(C)NC(=O)N(C)C[C@H]1Oc2cc(C#Cc3ccc(F)cc3)ccc2S(=O)(=O)N([C@H](C)CO)C[C@H]1C	·	·	56*	·	63*
COc1ccccc1C(=O)NCCCNC(=O)c1cccnc1	i	0	·	i	·
O=C(N/N=C/c1ccc(Cl)cc1)c1n[nH]c2c1CCCC2	i	-2	59*	i	37
Cc1ccc(C)c(SCC(=O)OCC(=O)NCCNC(=O)COC(=O)CSc2cc(C)ccc2C)c1	i	0	12	i	·
COc1ccc(-c2csc(NC(=O)CN3C(=O)C4CC=CCC4C3=O)n2)cc1 (centres undefined)	·	-3	36	·	·
Cc1cc(N2CCN(S(=O)(=O)c3ccc(Cl)cc3)CC2)c2ccccc2n1	i	-4	·	i	·
OC(CNCc1ccc(Cl)cc1)C(F)(F)F (centres undefined)	i	0	-9	i	·
O=C(Nc1cccc(Cl)c1)c1nc[nH]c1C(=O)NCCCNC(=O)c1[nH]cnc1C(=O)Nc1cccc(Cl)c1	·	-5	70*	·	85*
Cc1ccc(NC(=O)c2nc[nH]c2C(=O)NCCCCNC(=O)c2[nH]cnc2C(=O)Nc2ccc(C)cc2)cc1	·	-6	66*	·	86*
CCOC(=O)c1ccc(NC(=O)c2nc[nH]c2C(=O)NCCCCNC(=O)c2[nH]cnc2C(=O)Nc2ccc(C(=O)OCC)cc2)cc1	·	-7	122*	·	86*
NC(=O)NC(CC(=O)OCC(=O)Nc1nnc(-c2ccccc2)o1)c1ccc(Cl)cc1 (centres undefined)	·	·	-25	·	·
NC(Cc1ccc(C(F)(F)F)cc1)c1csc(Nc2ccc(C(=O)NCCCO)cn2)n1 (centres undefined)	·	·	57*	·	38
c1ccc(Nc2nc3ccccc3n3nnnc23)cc1	i	2	23	i	·
